Among the test systems are SK-MEL-2 melanoma; EKVX NSCLC; SN12C renal; UO-31 renal; TK-10 renal; ACHN renal; CAKI-1 renal; A498 renal; CCRF-CEM leukemia; MOLT-4 leukemia.
Holding throughout (assay): NCI-60 one-dose screen, 48 h (100 = growth as untreated, 0 = no growth, -100 = all killed)
Common to all, as to conditions: 10 µM unless noted

SMILES strings stand for the structures. Compounds without any hit were thinned out: in the full panel of roughly 83,000, 20% have a hit.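 How to read the values: 0–100, growth inhibition (40 = 60% inhibited); 0, no net growth; -100 to 0, cell death (-40 = 40% of starting cells died; -100 = all dead).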 Values without a mark were called inactive. The source made the active and inactive calls. Rule for the calls: active = growth percent below 10; inactive = the rest.

For 13 compounds, growth results are on record in PubChem BioAssay (NCI).

Turning to `CN1C(=O)/C(=C/c2ccc(C(=O)Nc3ncc(Cc4ccc(Cl)cc4)s3)cc2)SC1=S`, the growth was 75.6% in the experiment on SK-MEL-2 melanoma; 52.6% with EKVX NSCLC; 68.1% with SN12C renal; 46.7% with UO-31 renal; 57.7% with TK-10 renal; 29.2% in the experiment with ACHN renal. The growth in the experiment on CAKI-1 renal was 21.2%; in the experiment with A498 renal, 39.9%; in the experiment with CCRF-CEM leukemia it was 55.5%; in the experiment on MOLT-4 leukemia, 46.8%.

Consider `COc1ccc(C(=O)Nc2ncc(Cc3ccc(F)cc3)s2)cc1`, for which the growth with SK-MEL-2 melanoma was 30.7%; with EKVX NSCLC it was 38.4%; with SN12C renal, 25.1%; with UO-31 renal, 39.8%; in the experiment with TK-10 renal it was 63.7%; in the experiment on ACHN renal it was 28.3%. Besides, the growth in the experiment with CAKI-1 renal was 22.3%; in the experiment with A498 renal it was -12.4% (active); in the experiment on CCRF-CEM leukemia, 12.3%; in the experiment on MOLT-4 leukemia it was 14.8%.

`Cc1cccc2c1NC(=O)C2(c1ccc(O)cc1)c1ccc(O)cc1`: the growth with SK-MEL-2 melanoma was 89.2%; in the experiment on EKVX NSCLC, 75.7%; in the experiment with SN12C renal, 11.2%; in the experiment with UO-31 renal, 89.2%; with TK-10 renal, 28.8%; in the experiment with ACHN renal, 78.5%. The growth with CAKI-1 renal is 94.1%; in the experiment with A498 renal, 81.5%; with CCRF-CEM leukemia, 71.2%; in the experiment on MOLT-4 leukemia, 84.2%.

On to `CC1=Nc2cnc(Nc3ccc(OCCN4CCCC4)cc3)nc2Nc2ccccc21`, for which the growth with SK-MEL-2 melanoma is 55.9%; with EKVX NSCLC it was 75.1%; in the experiment with SN12C renal, 61.1%; with UO-31 renal, 17.3%; with TK-10 renal, 63.6%; with ACHN renal, 28.7%. Also, the growth with CAKI-1 renal was 20.9%; in the experiment on A498 renal, -7.76% (active); with CCRF-CEM leukemia it was 86.3%; in the experiment with MOLT-4 leukemia, 34.5%.

For `O=S(=O)(NCCCNc1nccc(-c2c(-c3ccc(F)c(O)c3)nc3occn23)n1)c1ccccc1`, the growth in the experiment on SK-MEL-2 melanoma was 31.9%; with EKVX NSCLC it was 101%; in the experiment on SN12C renal, 79.1%; with UO-31 renal it was 75%; in the experiment on TK-10 renal, 122%; with ACHN renal, 70.1%. For the same compound, the growth in the experiment with CAKI-1 renal is 96.5%; in the experiment with A498 renal it was 101%; in the experiment with CCRF-CEM leukemia it was 79.1%; in the experiment on MOLT-4 leukemia, 78.2%.

Turning to `O=Nc1c(-c2c(O)[nH]c3ncccc23)[nH]c2ccccc12`, the growth in the experiment on SK-MEL-2 melanoma was 14.7%; with EKVX NSCLC, 35.5%; in the experiment on SN12C renal it was 72.8%; in the experiment with UO-31 renal, 10.6%; in the experiment on TK-10 renal, 40.3%; in the experiment on ACHN renal, 22.6%. The growth with CAKI-1 renal is 12.4%; with A498 renal, -11.7% (active); in the experiment with CCRF-CEM leukemia it was 64.8%; in the experiment with MOLT-4 leukemia, 40.8%.

Turning to `Cc1cc(N)c2cc(NC(=O)/C=C\c3ccccc3Cl)ccc2n1`, the growth is -72.5% (active) in the experiment on SK-MEL-2 melanoma; -71.8% (active) in the experiment on EKVX NSCLC; -81.7% (active) in the experiment on SN12C renal; -72.1% (active) in the experiment on UO-31 renal; -90% (active) in the experiment with TK-10 renal; -85% (active) with ACHN renal. For the same compound, the growth in the experiment with CAKI-1 renal was -76% (active); with A498 renal, -88.3% (active); with CCRF-CEM leukemia, -74.2% (active); in the experiment with MOLT-4 leukemia, -53.2% (active).

Regarding `CCN(C(=O)N1CCN(c2cc3c(cc2F)c(=O)c(C(=O)O)cn3C2CC2)CC1)c1nc(-c2ccc(Cl)cc2)cs1`, the growth is 9.44% (active) in the experiment on SK-MEL-2 melanoma; 16.9% in the experiment with EKVX NSCLC; 3.28% (active) in the experiment on SN12C renal; 5.03% (active) with UO-31 renal; 28.4% in the experiment with TK-10 renal; -12.2% (active) with ACHN renal. The growth was 6.12% (active) in the experiment on CAKI-1 renal, 3.1% (active) in the experiment on A498 renal, 20.7% in the experiment with CCRF-CEM leukemia and 5.81% (active) in the experiment on MOLT-4 leukemia.

In the case of `CC(C)(C)[Si](C)(C)O[C@H]1C(=O)C=CN2CC=C[C@@H]12`, the growth was 112% [100 µM] in the experiment on SK-MEL-2 melanoma; 91.2% [100 µM] in the experiment on EKVX NSCLC; 97.4% [100 µM] in the experiment on SN12C renal; 80.3% [100 µM] in the experiment on UO-31 renal; 108% [100 µM] with TK-10 renal; 101% [100 µM] in the experiment with ACHN renal. The growth was 104% [100 µM] in the experiment on CAKI-1 renal, 97.9% [100 µM] in the experiment on A498 renal, 106% [100 µM] in the experiment on CCRF-CEM leukemia and 118% [100 µM] in the experiment with MOLT-4 leukemia.

On to `O=C(Cn1c(=O)sc2nc3ccccc3nc21)Nc1ncc(Cc2cccc(Cl)c2Cl)s1`, for which the growth with SK-MEL-2 melanoma is 103%; with EKVX NSCLC, 75.1%; in the experiment on SN12C renal, 92.2%; in the experiment with UO-31 renal, 65.5%; in the experiment with TK-10 renal, 95.5%; in the experiment with ACHN renal, 100%. The growth is 71.7% in the experiment with CAKI-1 renal, 113% in the experiment with A498 renal, 99.8% in the experiment with CCRF-CEM leukemia and 99.8% with MOLT-4 leukemia.

Turning to `COc1ccc(-c2ccc3cnc4sc(-c5ccc(OC)cc5)nc4c3n2)cc1`, the growth is 96.2% in the experiment on SK-MEL-2 melanoma; 68.6% with EKVX NSCLC; 103% in the experiment on SN12C renal; 61.7% in the experiment with UO-31 renal; 142% in the experiment with TK-10 renal; 89.8% in the experiment with ACHN renal. Besides, the growth is 96% in the experiment on CAKI-1 renal, 63.4% with A498 renal, 102% in the experiment with CCRF-CEM leukemia and 85.9% in the experiment with MOLT-4 leukemia.

In the case of `C=C1C(=O)O[C@H]2[C@H]1CC/C(COC(=O)CCSCCC(=O)OC/C1=C/CC[C@@]3(C)O[C@H]3[C@H]3OC(=O)C(=C)[C@@H]3CC1)=C\CC[C@@]1(C)O[C@@H]21`, the growth with SK-MEL-2 melanoma is 23.8%; in the experiment with EKVX NSCLC it was 12%; with SN12C renal it was 0.113% (active); in the experiment with UO-31 renal, -49.4% (active); with TK-10 renal, -3.89% (active); in the experiment on ACHN renal, -12% (active). For the same compound, the growth in the experiment with CAKI-1 renal was 4.51% (active); with A498 renal it was 69.8%; with CCRF-CEM leukemia, -24.8% (active); in the experiment on MOLT-4 leukemia it was -25.7% (active).

Regarding `Cc1ccc(-c2csc(NC(=O)CN3CCN(c4cc5c(cc4F)c(=O)c(C(=O)O)cn5C4CC4)CC3)n2)cc1`, the growth with SK-MEL-2 melanoma is -13.5% (active); with EKVX NSCLC it was 16.5%; with SN12C renal, 16.4%; in the experiment with UO-31 renal it was 12.1%; in the experiment with TK-10 renal, 15.9%; in the experiment on ACHN renal, 4.32% (active). For the same compound, the growth in the experiment on CAKI-1 renal was 20.8%; in the experiment with A498 renal, 7.69% (active); with CCRF-CEM leukemia, 8.52% (active); in the experiment with MOLT-4 leukemia it was 4.51% (active).
